This note sets out measurements from PubChem BioAssay.

The source made the active and inactive calls.

Test [1] is described as follows: small molecules captured by biotinylated probe aFSTL3 – biochemical, small-molecule microarray, fluorescence 635/667, stem cell growth factor project, primary screen (AID 1064).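 Further: measures binding of the biotinylated anti-FSTL3 antibody to printed compounds.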 The note with it: higher = more signal.
A short description of test [2]: binders from COS7 lysate, DM2A8 probe, primary screen, torsin A project, cell lysate, small-molecule microarray, fluorescence 635/667 (AID 1065). The note with it: higher = more signal, COS7 lysate expressing mutant human TOR1A.
Test [3] in a line: small molecules captured by biotinylated probe aFGF2 – biochemical, small-molecule microarray, fluorescence 635/667, stem cell growth factor project, primary screen (AID 1067).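 Further: measures binding of biotinylated aFGF2 protein to printed compounds on slides; z-score merges feature fluorescence and signal-to-noise across triplicate slides.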 The note with it: higher = more signal.
Test [4] in a line: small molecules captured by biotinylated probe aFGF10 – biochemical, small-molecule microarray, fluorescence 635/667, stem cell growth factor project, primary screen (AID 1071).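 Further: score merges 667 nm spot intensity and signal to noise from triplicate slides.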 Conditions: higher = more signal.
In test [5] the target is Neurogenic locus notch homolog protein 2 (Homo sapiens) (UniProt Q04721). The test can be described thus: small molecules binding Notch2 protein – biochemical, small-molecule microarray, 635 nm fluorescence, stem cell growth factors, primary screen (AID 1073). The note with it: higher = more signal.
For test [6], the target named is Pro-neuregulin-1, membrane-bound isoform (Homo sapiens) (UniProt Q02297). Description: small molecules binding neuregulin-1 protein – biochemical, small-molecule microarray, fluorescence 635/667, psychiatric disease protein project, primary screen (AID 1075).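 Further: score combines 667 nm spot fluorescence with signal to noise.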 Conditions: NRG1 binding, 635 nm fluorescence, higher = more signal.
Sequence of Pro-neuregulin-1, membrane-bound isoform (Homo sapiens) (Q02297 whole entry, looked up, the tested form may be a part, canonical isoform): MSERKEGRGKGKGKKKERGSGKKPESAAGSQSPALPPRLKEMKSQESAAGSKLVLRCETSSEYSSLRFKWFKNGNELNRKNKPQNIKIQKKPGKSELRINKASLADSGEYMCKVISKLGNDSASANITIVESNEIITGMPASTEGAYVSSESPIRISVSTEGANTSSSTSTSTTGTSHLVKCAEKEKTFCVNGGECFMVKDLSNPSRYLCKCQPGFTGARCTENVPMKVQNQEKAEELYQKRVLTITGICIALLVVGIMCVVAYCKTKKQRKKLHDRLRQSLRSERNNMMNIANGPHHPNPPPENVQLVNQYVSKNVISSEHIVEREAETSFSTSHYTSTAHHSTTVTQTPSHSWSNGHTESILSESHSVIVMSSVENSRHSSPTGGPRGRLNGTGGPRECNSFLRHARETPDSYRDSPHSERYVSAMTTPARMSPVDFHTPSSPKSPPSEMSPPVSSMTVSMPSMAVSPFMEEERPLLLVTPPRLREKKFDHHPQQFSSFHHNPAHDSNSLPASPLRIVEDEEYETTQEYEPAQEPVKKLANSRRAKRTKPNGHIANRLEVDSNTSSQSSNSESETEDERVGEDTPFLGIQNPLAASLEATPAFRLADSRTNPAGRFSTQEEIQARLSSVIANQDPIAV
The test system of test [7] is Neuregulin-1 EGF-like domain. Description: small molecules binding NRG1 EGF domain – biochemical, small-molecule microarray, 635 nm fluorescence, primary screen (AID 1081).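 Further: binding of the protein to compounds printed on small-molecule microarray slides.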 Conditions: higher = more signal.
Test [8] can be described thus: FRG1 expression reporter modulators in myotubes – cell-based, C2C12 myotubes, firefly/Renilla luciferase, luminescence, FRG1 inhibition for FSHD, primary screen (AID 1084). The note with it: FRG1 promoter luciferase, higher = more signal, called active from +8 up or from −8 down.
Test [9] is described as follows: small molecules captured by biotinylated probe aFST – biochemical, small-molecule microarray, fluorescence 635/667, stem cell growth factor project, primary screen (AID 1086).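 Further: score merges 667 nm fluorescence with signal-to-noise of each printed compound spot.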 The note with it: higher = more signal.
Test [10] is described as follows: binders of probe aHhip on microarray, primary screen, stem cell growth factor project, biochemical, small-molecule microarray, fluorescence 635/667 (AID 1087).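 Further: score merges spot fluorescence at 667nm with spot signal to noise ratio.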 The note with it: higher = more signal.
For test [11], the system named is PRMT1 (protein arginine N-methyltransferase 1). Description: small molecules binding arginine methyltransferase PRMT1 – biochemical, small-molecule microarray, 635 nm fluorescence, primary screen (AID 1088).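 Further: binding of Prmt1 protein to compounds spotted on small-molecule microarray slides.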 The note with it: higher = more signal.
A short description of test [12]: growth effects on S. cerevisiae YJM789 – YJM789 clinical isolate, OD600, 24 h, basal, primary screen (AID 1089).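 Further: growth of clinical yeast isolate S. cerevisiae YJM 789 seeded 1000 cells per well; test concentration not given here.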 The note with it: higher = more signal, called active from +8 up or from −8 down.
Test [13] is described as follows: S. pombe growth modifiers, basal conditions – strain 972, OD600, 24 h, no modulator, primary screen (AID 1090).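 Further: basal condition with compound alone and no growth modifier present; test concentration not given here.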 Conditions: S. pombe 972 growth, higher = more signal, called active from +8 up or from −8 down.
Test [14] in a line: budding yeast growth modifiers under rapamycin – strain BY4716, OD600, 96 h, primary screen (AID 1091). Further: test concentration not given here. Conditions: S. cerevisiae BY4716 + rapamycin, higher = more signal, called active from +8 up or from −8 down.
The target in test [15] is Torsin-1A-interacting protein 2 (Homo sapiens) (UniProt Q8NFQ8). The test can be described thus: small molecules binding lysate-expressed LULL1 – cell lysate, human LULL1 lysate, 635/667 nm fluorescence, primary screen (AID 1092).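 Further: probe is lysate of COS7 cells overexpressing human LULL1; score merges per-feature 667 nm fluorescence with signal-to-noise.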 Conditions: small-molecule microarray, hLULL1 lysate binding, 635 nm fluorescence; higher = more signal.
Sequence of Torsin-1A-interacting protein 2 (Homo sapiens) (Q8NFQ8 whole entry, looked up): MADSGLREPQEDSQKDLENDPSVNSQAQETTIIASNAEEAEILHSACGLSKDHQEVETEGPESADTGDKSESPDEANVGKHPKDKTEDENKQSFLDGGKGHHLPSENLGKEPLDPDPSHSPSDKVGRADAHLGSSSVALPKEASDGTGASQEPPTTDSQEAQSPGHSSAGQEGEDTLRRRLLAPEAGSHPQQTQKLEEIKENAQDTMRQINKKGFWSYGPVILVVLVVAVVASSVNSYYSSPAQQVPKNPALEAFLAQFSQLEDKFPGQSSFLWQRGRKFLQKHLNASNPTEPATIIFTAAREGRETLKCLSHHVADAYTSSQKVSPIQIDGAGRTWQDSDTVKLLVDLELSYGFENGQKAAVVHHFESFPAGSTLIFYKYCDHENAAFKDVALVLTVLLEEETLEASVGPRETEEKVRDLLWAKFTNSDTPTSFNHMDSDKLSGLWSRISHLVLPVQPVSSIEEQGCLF
A short description of test [16]: optical density change of DRC41 E. coli – strain DRC41, OD650, 24 h, E. coli filamentation project, primary screen (AID 1093).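 Further: MC1000 strain lacking acrAB efflux and sulA so SOS filamentation is blocked; test concentration not given here.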 Conditions: E. coli DRC41 growth, higher = more signal, called active from +8 up or from −8 down.
Test [17] in a line: probe aLefty2 binding to arrayed compounds – biochemical, biotinylated probe, 635/667 nm fluorescence, primary screen (AID 1094).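 Further: score merges spot fluorescence near 667 nm with spot signal-to-noise ratio.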 Conditions: small-molecule microarray, higher = more signal.
Test [18] deals with Noggin (protein binding on small-molecule microarray). Description: small molecules binding Noggin protein – biochemical, 635/667 nm fluorescence, primary screen (AID 1095).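 Further: score merges 667 nm feature fluorescence with signal to noise over triplicate slides.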 Conditions: 635 nm fluorescence, higher = more signal.
Test [19] addresses Neurogenic locus notch homolog protein 3 (Homo sapiens) (UniProt Q9UM47). The test can be described thus: small molecules binding NOTCH3 protein – biochemical, 635/667 nm fluorescence, primary screen (AID 1096). The note with it: small-molecule microarray, 635 nm fluorescence, higher = more signal.
Test [20] can be described thus: probe aEGFR binding to arrayed compounds – biochemical, biotinylated probe, 635/667 nm fluorescence, primary screen (AID 1097).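 Further: probe is a biotinylated anti-EGFR antibody binding compounds printed on slides; score combines fluorescence near 667 nm and signal to noise of each spot.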 Conditions: small-molecule microarray, higher = more signal.

Sequence of Neurogenic locus notch homolog protein 3 (Homo sapiens) (Q9UM47 whole entry, looked up): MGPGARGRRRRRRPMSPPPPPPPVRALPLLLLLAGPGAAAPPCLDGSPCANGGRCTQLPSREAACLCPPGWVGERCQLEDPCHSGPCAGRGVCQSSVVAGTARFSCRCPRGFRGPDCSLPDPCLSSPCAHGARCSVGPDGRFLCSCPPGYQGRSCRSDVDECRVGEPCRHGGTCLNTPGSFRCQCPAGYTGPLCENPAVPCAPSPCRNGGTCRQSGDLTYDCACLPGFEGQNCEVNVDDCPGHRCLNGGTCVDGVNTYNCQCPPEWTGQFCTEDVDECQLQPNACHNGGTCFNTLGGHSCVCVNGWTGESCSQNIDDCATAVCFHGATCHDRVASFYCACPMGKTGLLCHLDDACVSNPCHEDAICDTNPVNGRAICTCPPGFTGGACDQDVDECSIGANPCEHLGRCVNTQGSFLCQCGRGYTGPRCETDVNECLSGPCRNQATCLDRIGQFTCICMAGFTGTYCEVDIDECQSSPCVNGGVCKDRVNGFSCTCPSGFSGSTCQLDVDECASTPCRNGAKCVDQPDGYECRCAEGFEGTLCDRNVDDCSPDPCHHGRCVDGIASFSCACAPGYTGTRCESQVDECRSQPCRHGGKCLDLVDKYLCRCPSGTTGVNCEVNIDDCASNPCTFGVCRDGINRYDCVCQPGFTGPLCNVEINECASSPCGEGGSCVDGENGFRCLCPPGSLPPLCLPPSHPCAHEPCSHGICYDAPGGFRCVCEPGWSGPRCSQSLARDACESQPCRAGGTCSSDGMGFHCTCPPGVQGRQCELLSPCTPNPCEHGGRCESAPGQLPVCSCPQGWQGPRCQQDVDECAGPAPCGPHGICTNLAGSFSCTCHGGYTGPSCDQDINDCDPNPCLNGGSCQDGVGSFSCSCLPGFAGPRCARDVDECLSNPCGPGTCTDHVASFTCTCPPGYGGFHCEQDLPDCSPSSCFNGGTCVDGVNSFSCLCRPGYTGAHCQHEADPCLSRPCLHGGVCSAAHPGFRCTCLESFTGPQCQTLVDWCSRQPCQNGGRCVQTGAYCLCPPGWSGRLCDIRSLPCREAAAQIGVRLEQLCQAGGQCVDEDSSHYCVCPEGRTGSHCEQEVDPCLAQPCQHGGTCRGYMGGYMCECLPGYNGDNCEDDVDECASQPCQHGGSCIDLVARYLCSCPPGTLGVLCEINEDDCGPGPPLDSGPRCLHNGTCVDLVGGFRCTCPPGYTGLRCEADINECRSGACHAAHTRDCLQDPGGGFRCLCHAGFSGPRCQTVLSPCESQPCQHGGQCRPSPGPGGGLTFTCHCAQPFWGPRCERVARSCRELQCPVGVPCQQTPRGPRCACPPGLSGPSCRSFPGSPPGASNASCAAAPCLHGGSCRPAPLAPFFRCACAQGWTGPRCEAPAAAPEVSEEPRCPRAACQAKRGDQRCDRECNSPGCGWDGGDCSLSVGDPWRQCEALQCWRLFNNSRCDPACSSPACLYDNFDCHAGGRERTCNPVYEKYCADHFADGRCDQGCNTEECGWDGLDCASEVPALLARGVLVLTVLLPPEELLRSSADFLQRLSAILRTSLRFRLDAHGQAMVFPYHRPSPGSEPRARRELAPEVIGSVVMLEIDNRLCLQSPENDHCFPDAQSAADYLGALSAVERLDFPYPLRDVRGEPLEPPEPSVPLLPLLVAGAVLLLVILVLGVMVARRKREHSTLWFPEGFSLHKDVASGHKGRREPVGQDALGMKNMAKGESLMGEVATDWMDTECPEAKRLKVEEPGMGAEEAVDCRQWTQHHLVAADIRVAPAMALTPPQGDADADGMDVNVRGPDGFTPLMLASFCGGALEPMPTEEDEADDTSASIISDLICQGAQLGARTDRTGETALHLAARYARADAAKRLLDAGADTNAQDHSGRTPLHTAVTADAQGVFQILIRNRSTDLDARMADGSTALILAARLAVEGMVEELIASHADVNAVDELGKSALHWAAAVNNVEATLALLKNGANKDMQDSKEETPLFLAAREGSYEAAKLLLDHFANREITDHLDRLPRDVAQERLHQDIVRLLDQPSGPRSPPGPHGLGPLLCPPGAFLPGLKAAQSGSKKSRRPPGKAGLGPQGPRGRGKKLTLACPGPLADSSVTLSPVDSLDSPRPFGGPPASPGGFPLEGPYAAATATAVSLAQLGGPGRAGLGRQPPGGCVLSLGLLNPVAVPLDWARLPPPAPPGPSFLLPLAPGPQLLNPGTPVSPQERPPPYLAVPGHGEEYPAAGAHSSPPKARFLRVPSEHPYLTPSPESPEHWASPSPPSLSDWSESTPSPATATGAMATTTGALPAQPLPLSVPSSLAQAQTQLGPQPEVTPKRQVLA

As to `CCOC(=O)C1=CCC(c2ccc(F)cc2)N(S(=O)(=O)c2ccc(C)cc2)C1` (stereo not given), the composite z-score is 0.605 in [1]; 0.816 in [2]; 0.0198 in [3]; -0.105 in [4]; 0.552 in [5]; 0.199 in test [6]. In addition, the composite z-score is 0.116 in test [7]; 0.135 in test [9]; -0.226 in [10]; 0.249 in test [11]; 0.799 in test [15]; -0.0396 in [17]. The figures for the composite z-score in test [18], in [19] and in test [20] were -0.0456, 0.284 and -0.0839, respectively. The z-score was -2.7 (inactive) in test [8]; 0.265 (inactive) in [12]; 0.639 (inactive) in test [13]; 1.68 (inactive) in test [14]; -0.704 (inactive) in test [16].
`O=C1OCCC=C[C@H]2OC34C=CCN(Cn5nnc6ccccc65)C(=O)[C@H]3N(CCO)C(=O)[C@@H]4C12` (stereo not given in full): the composite z-score in test [1] was -0.254; in test [2] it was -0.4; in test [3], -0.219; in [4], -0.308; in test [5], -1.06; in [6], 0.0802. The composite z-score was 1.13 in [7]; -0.8 in [9]; -0.226 in [10]; -0.312 in [11]; -0.316 in [15]; -0.135 in test [17]. Moreover, the composite z-score in [18] was -1.26; in test [19] it was -0.491; in test [20], -0.345. Also, the z-score in [8] is 0.684 (inactive); in [12] it was -0.352 (inactive); in test [13], 0.785 (inactive); in test [14], -0.422 (inactive); in test [16], 2.26 (inactive).
`CC(c1ccccc1)C(O)C1C=CC2C(=O)N(C)C(=O)C2N1NC(=O)OC(C)(C)C` (stereo not given): the composite z-score was found to be 0.301 in test [1]; 0.518 in test [2]; 0.225 in test [3]; 0.626 in test [4]; 1.21 in [5]; 1.91 in test [6]. In addition, the composite z-score in test [7] was 1.17; in test [9], 1.14; in [10] it was -0.0645; in test [11] it was 1.39; in [15], 3.43; in test [17] it was 0.12. Further, the values for the composite z-score in test [18], in test [19] and in [20] were 0.01, 1.05 and -0.0859, respectively. Also, the z-score in test [8] was 1.89 (inactive); in [12], 0.476 (inactive); in [13], 0.0391 (inactive); in test [14] it was 0.299 (inactive); in test [16], 0.0596 (inactive).
For the molecule `CCOC(=O)C[C@H]1[C@H](OC(=O)c2ccc(-c3ccccc3)cc2)[C@@H](NC(=O)c2ccccc2)c2cc(OCCCO)ccc2N1C(=O)c1ccc2ccccc2n1`, the composite z-score in test [1] is -0.168; in test [2], 0.732; in [3] it was -0.105; in test [4], 0.311; in test [5], 0.606; in [6] it was 0.742. Further, the composite z-score in [7] was 0.507; in test [9] it was 0.402; in test [10], -0.0994; in [11], 0.316; in test [15] it was 1.23; in test [17], 0.0769. Further, the composite z-score in test [18] was 0.0388; in [19] it was 0.742; in test [20], -0.0031. For the same molecule, the z-score was 1.22 (inactive) in [8]; -1.04 (inactive) in test [12]; 0.0452 (inactive) in [13]; 0.545 (inactive) in test [14]; -0.751 (inactive) in test [16].
With `COc1cc(CO)cc(I)c1O[C@H]1C=C(C(=O)NCCO)C[C@@H](NC[C@@H]2CCCO2)[C@@H]1O`, the composite z-score in test [1] was -0.281; in test [2], 0.445; in test [3], -0.085; in test [4], 0.674; in test [5], 0.041; in test [6], 0.625. For the same molecule, the composite z-score was 1.09 in test [7]; 0.59 in test [9]; -0.169 in [10]; 1.35 in test [11]; 1.91 in test [15]; -0.17 in test [17]. The composite z-score in [18] was 1.26; in test [19], 0.554; in [20], -0.0033. Also, the z-score in [8] is -0.225 (inactive); in [12], -0.396 (inactive); in test [13], -0.424 (inactive); in test [14], -0.0698 (inactive); in [16] it was 1.6 (inactive).
